The supplement of paper PMC3334620
The full ranking holds about 33,000 sequences; the median of “E-score (-0.5 to 0.5)” is about -0.01, and the highest 2% start at about 0.26. For the sample, the highest values were picked, then their nearest neighbours and some sequences at random.

Biological target: Ste12 (UniProt P13574)
Assay: PBM E-score (8-mer binding enrichment) (E-score (-0.5 to 0.5)); higher = stronger / more preferred TF binding
Settings: protein concentration: 200 nM; construct: GST-DNA-binding domain
Protocol: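 Universal 'all 10-mer' protein binding microarrays (Agilent AMADID 015681) probed with GST-tagged S. cerevisiae TFs (full-length or DBD) made by in vitro transcription/translation (PURExpress), about 100-200 nM. Bound TF was detected with fluorescent anti-GST. Each ungapped 8-mer (which stands for itself and its reverse complement) is scored by the PBM enrichment score (E-score), a modified Wilcoxon-Mann-Whitney statistic from -0.5 to +0.5, computed with the Universal PBM Analysis Suite. Scale: above 0.35 generally sequence-specific binding.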

Chain of UniProt P13574 (P13574 whole entry): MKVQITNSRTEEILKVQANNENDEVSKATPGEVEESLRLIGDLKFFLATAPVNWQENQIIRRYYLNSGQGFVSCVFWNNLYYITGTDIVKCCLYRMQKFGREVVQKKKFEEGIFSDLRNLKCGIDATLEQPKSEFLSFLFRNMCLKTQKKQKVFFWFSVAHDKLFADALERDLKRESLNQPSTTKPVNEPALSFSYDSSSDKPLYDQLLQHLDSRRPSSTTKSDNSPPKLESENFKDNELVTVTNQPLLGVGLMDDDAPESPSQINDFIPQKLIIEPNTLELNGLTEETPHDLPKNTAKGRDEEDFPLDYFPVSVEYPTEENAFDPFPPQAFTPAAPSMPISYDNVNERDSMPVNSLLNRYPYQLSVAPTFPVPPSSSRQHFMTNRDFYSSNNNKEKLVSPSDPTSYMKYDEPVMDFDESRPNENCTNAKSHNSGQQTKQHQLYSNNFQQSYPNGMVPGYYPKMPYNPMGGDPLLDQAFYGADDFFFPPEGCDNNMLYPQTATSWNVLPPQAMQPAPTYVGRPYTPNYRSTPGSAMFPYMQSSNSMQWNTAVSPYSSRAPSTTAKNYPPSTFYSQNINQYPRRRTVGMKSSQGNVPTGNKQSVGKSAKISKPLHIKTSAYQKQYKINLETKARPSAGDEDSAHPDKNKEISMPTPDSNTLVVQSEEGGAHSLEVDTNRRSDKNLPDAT

Row | Sequence | PBM E-score
1 | AATGAAAT | 0.231
2 | GATTTATA | 0.182
3 | CTGAAGGA | -0.0367
4 | CAGACTTC | -0.0901
5 | CGCTCCAG | 0.0315
6 | ATCGCGAT | 0.0912
7 | ATCATTAA | 0.298
8 | TCAAGGCA | -0.169
9 | CGACCGTC | -0.173
10 | GGTAACAA | 0.264
11 | AAGGATAA | -0.00803
12 | GTCGAAAC | 0.128
13 | CGTTTCAA | 0.46
14 | CGGGTTTA | 0.304
15 | ATGTTGCG | 0.139
16 | ATGTATCG | 0.0479
17 | AACTCGTA | 0.143
18 | GCACAAAA | 0.165
19 | GCCACCCA | -0.106
20 | CAATATTA | 0.176
21 | CGCCTAGC | -0.0616
22 | ACCATAAA | 0.278
23 | GTTCGCTA | -0.0318
24 | GGTCTTCA | -0.164
25 | CAAAAAAG | 0.159

Row | Sequence | PBM E-score
26 | GGAAATAA | 0.284
27 | ACCGCTCA | -0.0178
28 | AATCTCCA | -0.184
29 | ACCAGTTC | 0.0206
30 | GTGTCTCA | 0.338
31 | GGAGGGCA | 0.0377
32 | CGGTTTCC | 0.1
33 | GGCCCGCC | 0.0329
34 | ATTTGCTA | 0.0107
35 | AACCGCCC | 0.00313
36 | CAAAAAAA | 0.352
37 | AAAACAAT | 0.225
38 | AAATTTTG | 0.0681
39 | ATCTCTTA | 0.197
40 | CGCTCAAC | -0.108
41 | AGCCCCCA | -0.118
42 | ATAAGCCC | -0.0186
43 | GAAATAAC | 0.121
44 | CCGTCGCA | 0.176
45 | TCTCTCAA | 0.0783
46 | ATTCGCGA | 0.0844
47 | AGGTTTTC | 0.241
48 | AAGGCGGC | -0.0929
49 | CTGAGAAC | 0.0658
50 | AACCTAAA | 0.324

Row | Sequence | PBM E-score
51 | TAAATTTA | 0.334
52 | ACTGTTTA | 0.165
53 | CAACCTGC | 0.0657
54 | AGAAAACG | 0.0569
55 | ACATACAG | 0.0443
56 | TACTTCAA | 0.0645
57 | TATACAAA | 0.127
58 | ATTAAATG | 0.19
59 | GATGGAAA | 0.0433
60 | ACCTATGA | -0.21
61 | CAAATAAC | 0.283
62 | ACGTTCTC | 0.0364
63 | CCTCTACG | -0.283
64 | ACCCCACC | 0.373
65 | GCGTTCTA | -0.0704
66 | CGTGAAAA | 0.22
67 | ATTTTAAC | 0.19
68 | GAAGACTA | -0.0635
69 | CGATGTGA | 0.046
70 | GACCTCAC | -0.15
71 | ATTGAAAC | 0.398
72 | AAAAGTTT | 0.283
73 | CCCACCCA | 0.269
74 | CAATACAC | 0.0704
75 | GCGATGCA | -0.234

Row | Sequence | PBM E-score
76 | AATTAGTA | 0.263
77 | CATTAAAC | 0.191
78 | AGCCATGC | -0.0768
79 | ACCCACCT | 0.0687
80 | CGCTAACC | -0.0284
81 | CGAGGTAC | -0.0522
82 | AGTAACAA | 0.0502
83 | CGTATGAA | 0.213
84 | CACATAAG | 0.044
85 | AATAAGAA | 0.276
86 | CAATGGGA | -0.134
87 | CTGAAACA | 0.495
88 | ACTAATAG | 0.0525
89 | GGAATGGA | 0.0113
90 | CTAACCAA | 0.186
91 | CAAAAACG | 0.177
92 | GAACCGGA | -0.0365
93 | CCGTTTTA | 0.304
94 | GCTATGAC | 0.0507
95 | ATTTCGGA | 0.181
96 | AAAAATAG | 0.24
97 | GCGTTTAC | -0.0566
98 | ATATTATC | 0.181
99 | AGAAACAG | 0.0492
100 | CCAAACCA | 0.0357

Row | Sequence | PBM E-score
101 | AGTGGAAA | -0.0995
102 | GTATGGAC | -0.0968
103 | ACTGTGGA | -0.123
104 | CCGTTAAG | -0.177
105 | AATTTTCA | 0.165
106 | CAAACATA | 0.23
107 | GAATTAAA | 0.287
108 | GCCACGAC | 0.0374
109 | CATAATAA | 0.136
110 | CGGCATAA | -0.0029
111 | ATTTGTTG | 0.181
112 | AATGTTAG | -0.00616
113 | CGATGAAA | 0.289
114 | AATGAATT | 0.133
115 | AGAAAAAA | 0.19
116 | ATGGATTC | 0.186
117 | ATTGTGTG | -0.0472
118 | GGAGGACA | -0.106
119 | ACCACTTG | 0.0214
120 | AAATTTTA | 0.132
121 | CATGAAAG | -0.00226
122 | ATGTCTAA | 0.0254
123 | CGAAACAG | 0.244
124 | AACAAAGC | 0.294
125 | CCACTGAC | -0.126

Row | Sequence | PBM E-score
126 | ATGTTACA | 0.297
127 | AAAACGTC | 0.134
128 | AAAAACCG | 0.178
129 | GCCTGCGC | -0.119
130 | CTCGTTTC | 0.242
131 | ACTAAGAG | -0.0255
132 | CATTTATC | 0.0356
133 | CCTTGTGC | -0.0236
134 | ACCTAATC | 0.0677
135 | ATTTAGGA | -0.039
136 | GTTAAAAA | 0.291
137 | ACCTACCT | 0.0101
138 | GCTGAAGC | -0.0602
139 | TGTTATAA | 0.283
140 | GATCAAGC | -0.0184
141 | TATCAAAA | 0.302
142 | AAGTTTCC | 0.11
143 | AATTAAAG | 0.103
144 | AGGGAGGG | 0.305
145 | CCCCGTTA | -0.00038
146 | AAGTAACG | 0.141
147 | ACGTGAAT | 0.0319
148 | TAACCCAA | 0.182
149 | GAAACGAC | 0.317
150 | ATAATACA | 0.318

Row | Sequence | PBM E-score
151 | TACTATCA | 0.13
152 | TCATTAAA | 0.324
153 | TGTCACAA | 0.3
154 | CGGTAAAA | 0.198
155 | ATGGGGTA | -0.0735
156 | ATGCCGTA | -0.0947
157 | TTAAAGAA | 0.251
158 | CTACAAAA | 0.228
159 | GGCAAAAC | 0.133
160 | CGTTTCCA | 0.301
161 | ATTGTTTC | 0.356
162 | GTATTAAC | 0.132
163 | GGGCCCCA | -0.146
164 | ATTTCTAC | 0.253
165 | CCCTGAAA | 0.181
166 | ATTGTAGC | 0.0213
167 | GAATTTCA | -0.0538
168 | CCAACCGA | 0.0461
169 | CCCCCTCC | -0.121
170 | TAGCGAAA | 0.118
171 | AACTGAAA | 0.422
172 | CGATTCGC | 0.0897
